This is a sample that favours compounds with a hit; in the whole collection about 2.9% have one here.
ABHD5 PLIN5 PPI – ABHD5-PLIN5 protein interaction inhibition; Q00G26+Q8WTS1; Split G. princeps luciferase complementation, luminescence, 4 h; inhibition, % at 4 µM; 360,000 tested, 0.78% active; AID 602281;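 active = inhibition above the mean inhibition across every tested compound plus 3 SD, cut at about 22% in these data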
Rtt109 HAT inh – C. albicans Rtt109 histone acetyltransferase inhibition; purified Rtt109/Vps75, ThioGlo CoA-SH fluorescence, 4 h; inhibition, % at 34.9 µM; 330,000 tested, 0.16% active; AID 540336;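 active = inhibition of at least 50% in every replicate; inconclusive = best replicate reaches 50% inhibition but some replicates fall short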
Target sequence (Q5AAJ8 whole entry, looked up): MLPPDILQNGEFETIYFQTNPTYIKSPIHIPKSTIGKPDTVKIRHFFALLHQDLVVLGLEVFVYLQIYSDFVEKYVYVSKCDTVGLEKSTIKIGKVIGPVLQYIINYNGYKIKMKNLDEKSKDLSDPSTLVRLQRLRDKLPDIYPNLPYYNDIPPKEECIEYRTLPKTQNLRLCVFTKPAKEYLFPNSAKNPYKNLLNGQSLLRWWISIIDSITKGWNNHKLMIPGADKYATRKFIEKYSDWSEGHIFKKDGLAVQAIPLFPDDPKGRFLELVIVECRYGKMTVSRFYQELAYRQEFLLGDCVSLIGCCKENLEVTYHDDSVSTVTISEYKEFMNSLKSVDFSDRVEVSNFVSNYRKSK
H9c2 protect – modulators protecting cardiomyocytes from myocardial damage. H9c2 cardiomyocytes, H2O2 injury protection, ATPLite, 2 h. protection from H2O2 cell death, % at 20 µM. 360,000 tested, 0.63% active;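 active = compounds giving at least 50% protection of heart cells from peroxide-induced death in the single-dose screen, raw or plate-pattern-corrected value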
Myeloid diff 2 – promotes myeloid progenitor differentiation. ER-HoxA9 myeloid progenitors, lysozyme-GFP differentiation, flow cytometry. calls only at 10 µM. 360,000 tested, 1% active. AID 624256;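 active = normalized GFP-positive differentiation at or above the plate's own cutoff, the solvent-only control mean plus 3 SD; inconclusive = no clear call, values can overlap the other calls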;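 note: cells exposed to compound for four days before flow analysis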
DAGLB inh – blocks human DAGLB lipase activity. Q8NCG7. HEK293T DAGLB membrane lysate, EnzChek fluorogenic substrate. inhibition, % at 5.17 µM. 340,000 tested, 0.059% active; in the data active = inhibition above about 34%
sPLA2-III inh – Inhibits HGIII-sPLA2 liposome hydrolysis, primary screen; Q9NZ20; QFRET BODIPY PC-A2 liposome hydrolysis, fluorescence; inhibition, % at 12.2 µM; 370,000 tested, 0.56% active;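 active = inhibition above mean plus 3 SD of compounds lying within the high and low control bounds, cut at about 19% in these data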
A number is an active result; i = inactive; ? = inconclusive; nt = no result shown; + = active, no number.

SMILES | ABHD5 PLIN5 PPI | Rtt109 HAT inh | H9c2 protect | Myeloid diff 2 | DAGLB inh | sPLA2-III inh
C#CCOCCOCCOCCNc1nc(N2CCN(C(=O)CCCCCCCCCCNC(=O)[C@H](CO)n3cc(CCCSC)nn3)CC2)nc(N2CCN(C(=O)CCCCCCCCCCNC(=O)[C@H](CCCN=C(N)N)n3cc(C[C@@H](C)CC)nn3)CC2)n1 | 70 | ? | i | i | i | nt
Cc1ccccc1CCNC(=O)CCn1nc(C)c2c(C)n(-c3ccccc3)nc2c1=O | i | i | i | i | i | i
Cc1cc(=O)oc(C)c1C(=O)Nc1ccc(N(C)C)cc1 | i | i | i | i | i | i
O=C(N/N=C/c1ccc2c(c1)OCO2)c1ccc(COc2cccc3cccnc23)cc1 | i | i | i | + | i | i
COc1ccc(C=NNC(=S)NN=Cc2ccc(OC)c(OC)c2)cc1OC | i | i | i | i | i | i
COC(=O)c1ccc(C(=O)OC)c(NC(=S)N2CCOCC2)c1 | i | i | i | i | i | i
CC(C)N(C(=O)[C@H]1C[C@H](CC(=O)NC(C)(C)C)C(=O)N2CCc3c([nH]c4cc(CCC(=O)N(C)C)ccc34)[C@]12C)C(C)C | i | i | i | i | i | i
Nc1c(C(=O)NC2CC2)c2nc3ccccc3nc2n1-c1ccc2c(c1)OCO2 | i | i | 77 | i | i | i
O=S(=O)(c1ccc(Cl)cc1)c1cc(O)ccc1O | i | i | 56 | i | i | i
CCOC(=O)C1=C(C)N=c2s/c(=C\c3ccc(OCC(=O)O)c(OC)c3)c(=O)n2C1c1ccc(OC)cc1 (centres undefined) | i | i | i | i | i | i
O=C1c2ccccc2C(=O)c2cc(N3CCCCC3)ccc21 | i | i | i | + | i | i
C=C(CN(C)C)C(=O)c1ccc(C)cc1C | 60 | i | i | nt | i | i
COc1cc(-c2nnc(COC(=O)c3cc(C)nc4ccc(C)cc34)o2)cc(OC)c1OC | i | i | 70.8 | i | i | i
O=c1c(=O)n(O)c2ccccc2n1O | i | nt | i | i | i | i
Cc1nc(N2CCN(c3ccc(Cl)cc3)CC2)[nH]c(=O)c1C | i | i | i | i | i | i
O=C(NCCc1cccnc1)C1CCC(=O)N(CCc2cccc(F)c2)C1 (centres undefined) | 22 | i | i | nt | i | i
CCC(=O)N1CCN(c2ccccc2NC(=O)c2ccc(-c3cccc([N+](=O)[O-])c3)o2)CC1 | i | i | 107.1 | i | i | i
O=C1N/C(=C\c2ccc(O)cc2)C(=O)c2ccccc21 | 34 | i | i | i | i | nt
CCOC(=O)C1=C(CSc2nc(-c3ccncc3)ccc2C#N)OC(N)=C(C#N)C1c1ccc(OC)cc1 (centres undefined) | i | i | i | i | i | i
O=C(COC(=O)CCc1nc2ccccc2c(=O)[nH]1)Nc1c(Cl)cccc1C(F)(F)F | i | nt | 52 | i | i | i
COCCCN(Cc1ccco1)C(=O)Cn1ncc2c([nH]c3ccccc32)c1=O | i | i | 60 | i | i | i
CCC1CN2CCc3cc(OC)c(OC)cc3C2CC1CC1c2cc(OC)c(OC)cc2CCN1C(=O)C(Cc1c[nH]c2ccccc12)NC(=O)OC(C)(C)C (centres undefined) | i | i | i | + | i | i
CCN1CCSc2ccc(C(=O)NCc3cccc(Br)c3)cc21 | i | i | i | i | i | i
CCN1CCN(C(=O)CCc2nc3ccccc3c(=O)[nH]2)CC1 | i | i | i | i | i | i
CCN(C(=O)COC(=O)C1CCN(S(=O)(=O)c2ccc3c(c2)OCCO3)CC1)C1CCCCC1 | i | i | i | i | i | i
SMILES | ABHD5 PLIN5 PPI | Rtt109 HAT inh | H9c2 protect | Myeloid diff 2 | DAGLB inh | sPLA2-III inh
CNC(=O)c1c(NC(=O)c2ccc(S(=O)(=O)N(C)c3ccccc3)cc2)sc2c1CCN(C(C)C)C2 | nt | nt | nt | nt | nt | i
CCCOc1ccc(N2C(=O)CC(N(CCCO)C(=O)CC)C2=O)cc1 (centres undefined) | i | i | i | i | i | i
O=C1COc2ccc(C(=O)c3ccccc3C(=O)NCc3ccco3)cc2N1 | i | 72.5 | i | i | i | i
CCOc1cc(N2CCOCC2)c(OCC)cc1NC(C)C(=O)N1CCN(CC)CC1 (centres undefined) | i | i | i | i | i | i
COCCn1c(SCC(=O)NNC(=O)c2ccc(OC)c(OC)c2)nc2ccccc2c1=O | i | i | i | i | i | i
O=S(=O)(c1ccccc1)c1nnn2c1nc(NC1CCN(Cc3ccccc3)CC1)c1ccccc12 | i | i | i | + | i | i
O=NNc1nc2ccccc2n1Cc1ccccc1 | i | i | 71.6 | i | i | i
Cc1ccccc1NC(=O)COC(=O)CCc1nc2ccccc2c(=O)[nH]1 | i | i | 65 | i | i | i
COC(=O)c1cccc(S(=O)(=O)N2CCN(c3nc4ccccc4s3)CC2)c1 | i | i | i | i | i | i
O=C(Nc1ccc(F)c(F)c1)C1CCCN(S(=O)(=O)c2cccc3nonc23)C1 (centres undefined) | i | i | i | + | i | i
CCC(Oc1ccccc1)C(=O)Nc1ccccc1C(=O)N1CCCCC1 (centres undefined) | i | i | 50.3 | i | i | i
Cc1[nH]n(-c2ccccc2)c(=O)c1/C=N/N1C(=O)c2ccc3c4c(ccc(c24)C1=O)CC3 | i | i | 65 | i | i | i
COC(=O)CSc1nnc(-c2ccc(NS(=O)(=O)c3ccccc3)cc2)o1 | i | i | i | + | i | i
Cc1ccc(-c2nnn3c2nc(NCCc2ccc(S(N)(=O)=O)cc2)c2ccccc23)cc1 | i | i | i | i | i | i
O=C(Nc1ccccc1Cl)N1CCN(c2ccc3nnc(-c4ccccc4)n3n2)CC1 | i | i | i | i | i | nt
CCN(CC)c1ccc(C2C(C(=O)OC(C)C)C(=O)CC(C)(O)C2C(=O)OC(C)C)cc1 (centres undefined) | i | i | 74.9 | i | i | i
Cc1cccc(NC(=O)c2sc3nc4c(c(-c5cccs5)c3c2N)CN(C)CC4)c1 | i | i | i | + | i | i
Oc1ccc(N=Nc2c(O)ccc3ccccc23)cc1 | i | i | i | ? | 49.0 | i
CC(C)N1CCN(C(=O)c2cccc(Cl)c2)CC1 | i | i | i | i | i | i
C[C@]12CC[C@H]3C(=CCc4cc(O)ccc43)[C@@H]1CCC2=O | i | i | i | + | i | i
COC(=O)[C@H]1C[C@@]2(O)CN(S(=O)(=O)c3ccc(C)cc3)C[C@@]2(OC(=O)NCc2ccc(OC)c(OC)c2)C[C@H]1C(=O)OC | i | nt | i | i | i | i
CCOc1ccc(OCC(=O)OCc2csc(CC(=O)Nc3ccccc3C)n2)cc1 | i | i | i | i | i | i
CCOC(=O)C1=C(C)N=c2s/c(=C\c3cccn3C)c(=O)n2C1c1cccc(OC)c1OC (centres undefined) | i | i | i | + | i | i
O=C(COC(=O)CCc1nc2ccccc2c(=O)[nH]1)Nc1ccc2c(c1)OCO2 | i | i | 52 | i | i | i
O=[N+]([O-])c1ccc(C=NN2CCNC2=S)o1 | i | nt | i | i | i | i
CCn1c(SCc2ccccc2)nnc1C1CCN(S(=O)(=O)c2ccc(OC)cc2)CC1 | i | i | i | i | i | i
CC(C)(CC(=O)O)CC(=O)O | i | i | i | i | i | i
COc1ccc(OCc2cccc(C(=O)NN)c2)cc1 | i | i | i | + | i | i
